Bioassay records: PubChem, several laboratories
MITF TRPM1 HTS: increases MITF-driven TRPM1 promoter luciferase signal | SK-MEL-5 TRPM1-promoter luciferase, 24 h; % of positive control, neutral wells = 0 | activation, % at 12.5 µM | hit rate 0.75% among 300,000;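 active means mean activation of at least 80% with every replicate also reaching 80%; inconclusive means mean reaches 80% but some replicate falls short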;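 further: 0% = neutral control wells and 100% = parthenolide positive control wells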
SMARCA2 act: increases SMARCA2 function in MMTV reporter cells. MG213 cells, MMTV-luciferase reporter, dexamethasone, overnight. activation, % at 9.1 µM. hit rate 1% among 370,000; in the data active means activation above about 7.8%;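 further: 0% = vehicle wells and 100% = reference activator wells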
FGF22 binding: FGF22 (human) thermal shift binding. Q9HCT0. recombinant FGF22 thermal shift, SYPRO orange fluorescence; percent of sucrose octasulfate shift, DMSO zero. activity (Tm shift, normalised), % at 9.99 µM. hit rate 1.5% among 340,000. AID 651658;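 active means mean Tm shift, scaled 0 neutral to 100 positive control, at about 1.3% or above, every replicate too, limit read from the data; inconclusive means no clear call, values can overlap the other calls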
MLL AF4-AF9 inh: blocks AF4 peptide binding to human AF9 | inhibition, % at 10 µM | AID 651704 | P42568 | AlphaScreen, biotin-AF4 peptide binding to FLAG-AF9 | hit rate 0.47% among 350,000;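 active means every replicate reaching a set inhibition limit, whatever the replicate mean, cut at about 25% in these data; inconclusive means mean inhibition reaches that limit but some replicates miss it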;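 further: 0% = plate neutral control median and 100% = total signal loss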
Target sequence (P42568 whole entry, looked up): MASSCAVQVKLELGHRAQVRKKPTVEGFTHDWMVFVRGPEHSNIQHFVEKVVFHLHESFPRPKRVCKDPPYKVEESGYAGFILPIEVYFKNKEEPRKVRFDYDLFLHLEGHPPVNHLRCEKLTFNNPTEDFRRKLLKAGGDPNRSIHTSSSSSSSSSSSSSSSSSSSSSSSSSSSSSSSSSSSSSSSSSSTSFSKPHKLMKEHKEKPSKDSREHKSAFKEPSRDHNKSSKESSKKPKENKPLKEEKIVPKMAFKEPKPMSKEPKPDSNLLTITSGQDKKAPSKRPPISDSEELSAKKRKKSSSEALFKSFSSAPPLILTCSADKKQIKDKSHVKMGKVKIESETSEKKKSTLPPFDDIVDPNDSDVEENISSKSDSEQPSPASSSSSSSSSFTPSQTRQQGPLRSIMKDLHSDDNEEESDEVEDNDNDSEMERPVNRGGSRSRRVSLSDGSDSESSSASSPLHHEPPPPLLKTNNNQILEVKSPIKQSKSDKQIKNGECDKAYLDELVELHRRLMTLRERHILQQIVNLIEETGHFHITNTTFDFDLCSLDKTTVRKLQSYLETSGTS
Wnt bcat act: Wnt/beta-catenin pathway activation; activation, % at 9.35 µM; hit rate 1.2% among 300,000; AID 743398; Wnt/beta-catenin reporter cell assay, activator, plate reader; in the data active means activation above about 30%, passing the limit was not always enough; inconclusive means no clear call, values can overlap the other calls;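 further: 0% = neutral control wells and 100% = positive control wells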
esBAF inh: inhibitors of esBAF chromatin remodeling in mouse ES cells | Bmi1-luciferase knock-in reporter, 24 h; 100% = twice the neutral-well signal | reporter increase, % at 12.5 µM | hit rate 2% among 350,000 | AID 602393; in the data active means activation above about 40%; inconclusive means no clear call, values can overlap the other calls;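 further: 0% = median of the plate's neutral control wells and 100% = double that signal; a rise in the Bmi1 reporter signal indicates esBAF inhibition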
An asterisk follows results filed as active; ? = inconclusive; / = no result given. Only some compounds are listed: those with a hit (about 4.3% of all), similar ones and a draw of the others.

SMILES	MITF TRPM1 HTS	SMARCA2 act	FGF22 binding	MLL AF4-AF9 inh	Wnt bcat act	esBAF inh
CCC(=O)N(C)C[C@H]1Oc2cc(-c3ccncc3)ccc2S(=O)(=O)N([C@@H](C)CO)C[C@@H]1C	/	/	0	0	/	4
CC(C)c1cn(CC[C@@H]2CC[C@H](NS(=O)(=O)c3ccc(Cl)cc3)[C@@H](CO)O2)nn1	/	/	0	-1	/	3
CCCCN1C(=O)CC(SC2CC(=O)N(CCCC)C2=O)C1=O (stereo not drawn)	14	-2	43*	1	-7	-4
CNS(=O)(=O)c1ccc(NC(=O)c2csc(C)c2)cc1	1	-2	0	1	0	/
N#Cc1ccccc1NC(=O)CSC1=Nc2ccccc2C2CC=NN12 (stereo not drawn)	-18	3	44*	-5	47*	3
CCC(=O)Nc1ccc2c(c1)OC[C@@H](C)N(C(=O)c1ccc(F)cc1)C[C@@H](C)[C@@H](OC)CN(C)C2=O	/	/	0	-1	/	4
COc1ccc(CCn2c(-c3ccc(C(C)(C)C)cc3)n[nH]c2=S)cc1OC	-9	7.9*	0	-2	-2	/
Cc1c(C(=O)Nc2ccccc2)csc1-c1ccccc1	107*	2	/	/	59*	/
CC(C)C1N=C(c2ccc3c(c2)OCO3)CC(c2ccccc2O)N1 (stereo not drawn)	19	5	/	/	/	47*
Cc1ccccc1NC(=O)CNc1ccc(Cl)c(C(F)(F)F)c1	24	-4	/	/	/	/
COc1ccc(-c2cc3ccc(O)cc3oc2=O)cc1	89*	7	0	-3	1	-2
C[C@H](CO)N1C[C@H](C)[C@@H](CN(C)C(=O)CN2CCOCC2)Oc2ncc(C#C[C@@H](C)O)cc2C1=O	/	/	0	-5	/	-2
Cc1nc2ccc(NC(=O)c3cccs3)cc2s1	121*	8	0	-15	25	/
CC(OC(=O)c1ccco1)C(=O)Nc1nc(-c2ccccc2)cs1 (stereo not drawn)	89*	-1	0	-2	7	48*
Cc1nn(-c2ccccc2)c2sc(C(=O)N3CCN(Cc4ccccc4)CC3)cc12	/	-4	/	/	/	/
Cc1ncc([N+](=O)[O-])n1CC(=O)Nc1ccccc1	/	2	43*	-2	-2	/
Cc1cccc2sc(NC(=O)C3CCCO3)nc12 (stereo not drawn)	75	2	/	/	/	74*
CN(C)c1cccc(O)c1	0	-3	0	/	8	6
O=C(C[C@H]1CC[C@@H](NC(=O)C2CCC2)[C@@H](CO)O1)NCc1ccncc1	/	/	0	0	/	-1
COc1ccc(OC)c(NC(=O)C2CCN(S(=O)(=O)c3cccs3)CC2)c1	16	-3	/	/	/	-9
Cc1ccccc1CN1C(=O)c2ccccc2C1c1nnnn1-c1ccc2c(c1)OCCO2 (stereo not drawn)	/	7.9*	0	3	-15	/
CCS(=O)(=O)Nc1ccc2c(c1)C(=O)N(C)[C@@H]1CC[C@@H](CC(=O)N3CCCCC3)O[C@@H]1CO2	/	/	0	-2	/	1
CSc1nc2ccc(NC(=O)C3CCCO3)cc2s1 (stereo not drawn)	?	2	/	/	49*	14
Cc1ccc(C)c(C(=O)O/N=C(\N)c2ccc(Br)cc2)c1	/	5	/	/	26	43*
O=C(Nc1ccccc1)Nc1ccccc1	60	4	1	-2	0	49*
SMILES	MITF TRPM1 HTS	SMARCA2 act	FGF22 binding	MLL AF4-AF9 inh	Wnt bcat act	esBAF inh
CNC(=O)c1ccc(NC(=O)/C=C/c2cccc(F)c2)cc1	53	1	44*	0	6	/
Nc1c(C(=O)c2ccc(Cl)cc2)sc2nc3c(cc12)CCC3	152*	5	0	-6	-3	/
CCC(=O)N1[C@H](CO)[C@@H](c2ccccc2)[C@@H]1CN(CC)C(=O)c1ccccc1	/	/	0	-2	/	1
CCCNC(=O)Nc1ccc2c(c1)C(=O)N(C)[C@@H]1CC[C@@H](CC(=O)O)O[C@H]1CO2	/	/	1	/	/	1
N#Cc1nc(COc2cccc(Cl)c2)oc1NCc1ccco1	47	5	0	9	12	51*
O=C(CSc1nnc(-c2cccnc2)o1)Nc1ccc(F)cc1	/	0	0	-3	7	11
CC1CCCC(C)N1C(=O)CSc1nc2ccccc2s1 (stereo not drawn)	/	1	/	/	/	75*
COc1ccc(CC(=O)Nc2cc(S(=O)(=O)N3CCOCC3)ccc2N2CCOCC2)cc1	-8	-2	43*	3	-1	/
CCOC(=O)c1c(C)[nH]c(N=Nc2ccc(C)cc2)c1C	124*	-1	/	/	/	62*
Oc1c(/C=N/c2ccccn2)sc2ccccc12	16	1	0	10	52*	?
COC(=O)c1sc(C(C)(C)C)cc1CS(=O)(=O)c1ccc(Cl)cc1	0	-1	15*	-3	3	/
CCCn1cnc2c(cnn2-c2ccc(F)cc2)c1=O	38	-2	/	/	/	52*
CCOC(=O)C1CCCN(C(=O)c2ccc3c(c2)OCO3)C1 (stereo not drawn)	/	0	/	/	0	2
COc1ccc(-c2cnc3nc(/N=C/N(C)C)nn3c2/N=C/N(C)C)cc1	4	3	43*	1	-16	-2
C[C@@H]1CN([C@H](C)CO)C(=O)c2cc(NS(=O)(=O)c3ccccc3)ccc2O[C@@H](C)CCCCO[C@@H]1CN(C)S(C)(=O)=O	/	/	-1	-1	/	-5
CN1C(=O)c2cc(NC(=O)c3cccc(F)c3)ccc2OC[C@@H]2O[C@H](CC(=O)NCc3ccccc3)CC[C@H]21	/	-4	0	/	/	-3
CCOc1ccc(N2C(=O)c3ccccc3C2=O)cc1	7	-1	/	/	/	43*
O=C(NC[C@@H]1[C@H](c2ccccc2)[C@H](CO)N1Cc1ccccn1)C1CCC1	/	/	/	/	/	7
Cc1ccc(-c2csc(NC(=O)c3ccco3)n2)cc1C	/	2	0	-3	41*	47*
Cc1c(O)ccc(/C(Cc2ccc3ccccc3n2)=N\O)c1O	/	-2	/	/	36*	45*
O=C(CCC1CCCC1)Nc1ccc([N+](=O)[O-])cn1	42	6	/	/	/	59*
CCc1cccc2c(C(=O)COC(=O)c3ccc(O)cc3)c[nH]c12	11	-1	0	-2	3	49*
Cc1ccc(S(=O)(=O)/N=C2\C=C(NS(=O)(=O)c3ccccc3)C(=O)c3ccccc32)cc1	-27	2	0	-2	10	-1
C[C@@H]1CN([C@@H](C)CO)C(=O)c2cccc(NC(=O)Nc3cccc4ccccc34)c2O[C@H]1CN(C)C(=O)Nc1cccc2ccccc12	/	/	0	1	/	-2
COc1ccc(/C=C/C(=O)Nc2ccc(N3CCOCC3)cc2)cc1	-3	-2	/	/	/	/
O=C(Nc1ccccc1)c1csc(-c2ccccc2)n1	15	5	0	-6	8	/
Cc1nn(C(=O)CNC(=O)c2ccccc2)c(C)c1C	6	-3	0	-1	0	/
CCC[C@@H](CN1CCC[C@H]1CN1C(N)=NC[C@H]1CC(C)C)N1C[C@@H]([C@H](C)CC)N(CCc2ccc(Cl)c(Cl)c2)C1=N	2	-3	0	25*	-2	3
Cc1cccc(/C(N)=N/OC(=O)Cc2cccs2)c1	95*	4	/	/	/	48*
Cc1c(C)c2ccc(OCC(=O)c3ccccc3)cc2oc1=O	94*	0	0	-2	26	?
